# Assay results: PubChem BioAssay AID1053126 (Broad Institute, 2014)
# Measured potencies and affinities stand elsewhere. Activity calls are given as the source filed them.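 How the source made its calls: active means cell killing with a fitted half-effect concentration at or below twice the top valid dose; inconclusive means flat curve with 30 to 70 percent drop, or poor fit; inactive means the rest.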
# Experiment: viability loss in HEK293T kidney cells – cell-based, ATP luminescence, cherry-pick, set 6, cytotoxicity control, dose response (AID 1053126)
# Settings: CellTiter-Glo ATP luminescence, 72 h; series mostly up to 26 µM
row,Structure (SMILES),outcome
1,CC12CC(c3ccccc3O1)C(C(=O)OCc1ccccc1)C(=O)N2 (stereo not drawn),inactive
2,CC(C)OP(=O)(O)NC(=O)c1ccccc1,inactive
3,Nc1ccc2ccc3cccc[n+]3c2c1,inactive
